From PubChem BioAssay (NCI)
The panel holds about 79,000 compounds, 15% with a hit somewhere; the sample as a whole holds those more often. Values without a mark were called inactive. The source made the active and inactive calls. Rule as the data show it: active = growth inhibition above about 70%; inactive = the rest.

Columns and labels:
[1] = NCI Yeast Anticancer Drug Screen. Data for the rad50 strain (AID 155);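 also: 0% = growth of vehicle-only cultures of the same strain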; details: S. cerevisiae rad50 strain growth inhibition, hits give high values
Summary of the method: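 A DNA repair-deficient yeast mutant serves as the test organism; compound-induced growth inhibition is calculated against vehicle-treated cells.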

[2] = NCI Yeast Anticancer Drug Screen. Data for the mec2-1 strain (AID 157); details: S. cerevisiae mec2-1 strain, hits give high values
Summary of the method: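 Test agents were screened against the mec2-1 yeast strain, with defined DNA repair or cell cycle alteration. Growth was scored as inhibition against vehicle-only controls.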

[3] = NCI Yeast Anticancer Drug Screen. Data for the sgs1 mgt1 strain (AID 161);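 also: 0% = growth of cultures given vehicle only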; details: S. cerevisiae sgs1 mgt1 strain, hits give high values
Summary of the method: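 Mutant yeast exposed to compound; growth scored against vehicle-only wells.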

[4] = NCI Yeast Anticancer Drug Screen. Data for the cln2 rad14 strain (AID 165);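 also: 0% = growth equal to vehicle treated cultures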; details: S. cerevisiae cln2 rad14 strain, hits give high values
Summary of the method: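 Growth of compound-exposed yeast (cln2 rad14 genotype) measured and expressed as inhibition relative to vehicle.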

[5] = NCI Yeast Anticancer Drug Screen. Data for the bub3 strain (AID 167); details: S. cerevisiae bub3 mutant strain, hits give high values
Summary of the method: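 Inhibition values come from growth of compound-treated mutant yeast normalised to vehicle-treated controls.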

[6] = NCI Yeast Anticancer Drug Screen. Data for the mlh1 rad18 strain (AID 175); details: S. cerevisiae mlh1 rad18 strain growth inhibition, hits give high values
Summary of the method: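 In this whole-cell yeast screen, a strain with altered DNA damage repair is challenged with compound, and its growth is measured against matched vehicle-treated controls.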

[7] = at 5.0 µM (retest, dose inferred, filed as 0.5)
[8] = at 50.0 µM (retest, dose inferred, filed as 5.0)

Row | SMILES | growth inhibition [1, 7] | growth inhibition [1, 8] | growth inhibition ([1]; at 50.0 µM) | growth inhibition [2, 7] | growth inhibition [2, 8] | growth inhibition ([2]; at 50.0 µM) | growth inhibition [3, 7] | growth inhibition [3, 8] | growth inhibition ([3]; at 50.0 µM) | growth inhibition [4, 7] | growth inhibition [4, 8] | growth inhibition ([4]; at 50.0 µM) | growth inhibition [5, 7] | growth inhibition [5, 8] | growth inhibition ([5]; at 50.0 µM) | growth inhibition [6, 7] | growth inhibition [6, 8] | growth inhibition ([6]; at 50.0 µM)
1 | S=C(NN1CCOCC1)SSC(=S)NN1CCOCC1 | 97% (active) | 99% (active) | 99.5% (active) | 97% (active) | 99% (active) | 99.6% (active) | 94% (active) | 99% (active) | 99.6% (active) | 92% (active) | 83% (active) | 99.3% (active) | 34% | 99% (active) | 99.8% (active) | 77% (active) | 99% (active) | 99.5% (active)
2 | O=C(O)/C=C/c1ccc(Cl)cc1Cl | 6% | 95% (active) | 89.5% (active) | -8% | 56% | 33.5% | 2% | 39% | 65.8% | 1% | 57% | 37.8% | 41% | 85% (active) | 74.3% (active) | 6% | 94% (active) | 92.6% (active)
3 | c1ccc(N=C2SC3=NCCN3C2=Nc2ccccc2)cc1 | 43% | 87% (active) | 50% | 7% | 86% (active) | 74.5% (active) | 17% | 86% (active) | 72% (active) | 31% | 66% | 46.6% | -11% | 97% (active) | 70.2% (active) | 13% | 78% (active) | 61.9%
4 | C#CC(=O)OCC#CCOC(=O)C#C | 3% | 77% (active) | 97.5% (active) | 0% | 95% (active) | 98.5% (active) | -9% | 83% (active) | 78.2% (active) | -7% | 15% | 49.2% | 1% | 76% (active) | 92.2% (active) | 5% | 96% (active) | 96% (active)
5 | CCOC(=O)C1(C#N)C(c2ccccc2)C1(C#N)C#N (configuration not stated) | 18% | 85% (active) | 97.9% (active) | 29% | 96% (active) | 99.3% (active) | 31% | 34% | 98.5% (active) | 9% | 76% (active) | 97.8% (active) | 14% | 92% (active) | 97.4% (active) | 42% | 98% (active) | 98.8% (active)
6 | CCOC(=O)C1CC(C(=O)OCC)C(=O)C1=O (configuration not stated) | 45% | 96% (active) | 96.3% (active) | 27% | 95% (active) | 91% (active) | 54% | 96% (active) | 43.6% | 28% | 97% (active) | 34.2% | 44% | 97% (active) | 94% (active) | 37% | 98% (active) | 47.9%
7 | CCOC(=O)N1C=CC(=C2C(=C3C=CN(C(=O)OCC)C=C3)C(=C3C=CN(C(=O)OCC)C=C3)C2=C2C=CN(C(=O)OCC)C=C2)C=C1 | 55% | 95% (active) | 95.9% (active) | -4% | 57% | 75.3% (active) | -4% | 60% | 65.8% | -3% | 52% | -0.55% | -4% | 47% | 54.1% | 1% | 58% | 85.7% (active)
8 | Nc1nc(-c2ccccn2)cc2cc(Cl)ccc12 | 93% (active) | 99% (active) | 3.15% | 92% (active) | 100% (active) | -5.45% | 95% (active) | 99% (active) | 7.55% | 88% (active) | 98% (active) | -1.4% | 92% (active) | 99% (active) | 8.05% | 94% (active) | 98% (active) | 13.9%
9 | C/C=C(\C)C(=O)OC1C2C(C)=CC(=O)C(O)C2(C)C2C3(O)OCC24C1OC(=O)C(O)C4C(C)C3O (configuration not stated) | -2% | 54% | 84.2% (active) | 15% | 30% | 72.5% (active) | 9% | 42% | 71.7% (active) | 8% | 67% | 78.5% (active) | -13% | 51% | 75.8% (active) | -33% | 66% | 34.5%
10 | CCCCN(CCO)CCNc1ccc(C)c2sc3ccccc3c(=O)c12 | 17% | 99% (active) | 99.7% (active) | 14% | 99% (active) | 99.8% (active) | 29% | 100% (active) | 99.6% (active) | 17% | 99% (active) | 99.7% (active) | 24% | 99% (active) | 99.6% (active) | 22% | 99% (active) | 95.5% (active)
11 | CCCCN(CCCC)CN1C(=O)/C(=C/c2ccc(NC(C)=O)cc2)NC1=S | 7% | 62% | 78% (active) | -7% | 64% | 79.6% (active) | -1% | 64% | 79.9% (active) | -2% | 63% | 79.8% (active) | -15% | 53% | 72.7% (active) | -3% | 79% (active) | 86.2% (active)
12 | C(=Nc1ccccc1)c1cn(Cc2ccccc2)c2ccccc12 | 90% (active) | 95% (active) | 83.1% (active) | 99% (active) | 99% (active) | -10.2% | 99% (active) | 99% (active) | 64.7% | 100% (active) | 99% (active) | -12.6% | 99% (active) | 99% (active) | 11.6% | 99% (active) | 97% (active) | 36.9%
13 | C/C(O)=c1\cc(C#N)c(=C(C#N)C#N)nc1C | -4% | -3% | 8.05% | -2% | 1% | -0.15% | 2% | 5% | 1.15% | -1% | -8% | -3% | 3% | 11% | 10.6% | 0% | 3% | 46.4%
14 | O=C1C(Sc2ccc3ccccc3c2)=C(Sc2ccc3ccccc3c2)C(=O)c2ccccc21 | 34% | 90% (active) | 94.2% (active) | 21% | 94% (active) | 99% (active) | 36% | 93% (active) | 98.9% (active) | 7% | 89% (active) | 98.3% (active) | 71% (active) | 90% (active) | 98.9% (active) | 16% | 89% (active) | 96.8% (active)
15 | CCCCCCCCCCCC[n+]1ccc(C)cc1 | 33% | 99% (active) | 98.2% (active) | 76% (active) | 100% (active) | 99.2% (active) | 33% | 99% (active) | 99% (active) | 20% | 99% (active) | 96.8% (active) | 80% (active) | 99% (active) | 98.9% (active) | 18% | 99% (active) | 98.3% (active)
16 | COc1cc2c(cc1OC)C(C)N(C)c1c-2c(OC(C)=O)cc2cc(OC)c(OC)cc12 (configuration not stated) | 2% | 52% | 82.5% (active) | -4% | 64% | 87.4% (active) | -4% | 67% | 64.2% | -8% | 49% | 19.6% | -4% | 72% (active) | 42.2% | -3% | 54% | 70.5% (active)
17 | Cc1cc(Cl)c2cc(Cc3ccc(Br)cc3)ccc2n1 | -3% | 10% | 16.5% | -10% | 20% | 36% | 11% | 37% | 43.9% | 1% | -1% | 50.6% | 4% | 12% | 37.6% | 15% | 15% | 55.9%
18 | O=C(O)C1C(=O)OC2CCCCC21 (configuration not stated) | 0% | -4% | 3.25% | 1% | 1% | -6.45% | 1% | 0% | 0.45% | -3% | 1% | 69.4% | 0% | -3% | -0.95% | -2% | -3% | -2.4%
19 | CCC(=O)OC1=C(Br)C(=O)c2ccccc2C1=O | 14% | 85% (active) | 89.6% (active) | 17% | 94% (active) | 57.4% | 25% | 68% | 80.3% (active) | 4% | 68% | 1.15% | 18% | 96% (active) | 18.9% | 38% | 85% (active) | 76.6% (active)
